# Results filed as inconclusive are left out. Activity calls are given as the source filed them. Rule for the calls: active = hit-call score of the fitted dose curve at least 0.9, where 1 is the maximum; inconclusive = response in the unintended direction; inactive = score below 0.9.
# Experiments:
# [1] = target: Histone deacetylase 3 (Homo sapiens) (UniProt O15379); test: NVS_ENZ_hHDAC3: NovaScreen (NVS) Enzymatic Assay for human Histone Deacetylase 3 (HDAC3) (AID 2283163)
# Summary of the method: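 Cell-free enzyme format: loss of fluorescent product after mobility-shift separation, 1 h incubation, recombinant human HDAC3. Single 25 uM duplicate screen first, then concentration series to a 50 uM top for hits; DMSO as baseline.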
# [2] = target: human LYN Proto-Oncogene, Src family Tyrosine Kinase (LynA), LYN (gene 4067) (UniProt P07948); test: NVS_ENZ_hLynA: NovaScreen (NVS) Enzymatic Assay for human LYN Proto-Oncogene, Src family Tyrosine Kinase (LynA) (AID 2283173)
# Sequence of human LYN Proto-Oncogene, Src family Tyrosine Kinase (LynA), LYN (gene 4067) (P07948 whole entry, looked up): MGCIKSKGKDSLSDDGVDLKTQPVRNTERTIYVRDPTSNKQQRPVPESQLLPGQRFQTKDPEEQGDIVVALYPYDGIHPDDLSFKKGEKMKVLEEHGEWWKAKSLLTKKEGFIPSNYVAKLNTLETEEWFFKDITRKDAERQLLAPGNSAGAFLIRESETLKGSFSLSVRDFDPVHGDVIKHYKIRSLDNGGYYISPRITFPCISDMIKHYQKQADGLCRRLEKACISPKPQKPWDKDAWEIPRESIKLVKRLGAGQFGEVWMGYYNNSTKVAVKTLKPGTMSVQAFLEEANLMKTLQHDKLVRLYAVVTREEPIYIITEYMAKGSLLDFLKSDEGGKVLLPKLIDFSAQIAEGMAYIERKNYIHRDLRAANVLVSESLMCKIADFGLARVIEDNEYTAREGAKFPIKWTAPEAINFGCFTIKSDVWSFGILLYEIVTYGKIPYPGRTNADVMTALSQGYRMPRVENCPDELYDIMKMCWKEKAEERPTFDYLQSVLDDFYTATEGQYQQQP
# Summary of the method: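 Recombinant kinase with fluorescent substrate; product separated from substrate by electrophoretic mobility shift and read 1 h after dosing. Duplicate screen at 25 uM, then concentration-response up to 50 uM; activity scored as signal loss against DMSO.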
# [3] = target: human Matrix Metalloproteinase-2 (MMP2), MMP2 (gene 4313) (UniProt P08253); test: NVS_ENZ_hMMP2: NovaScreen (NVS) Enzymatic Assay for human Matrix Metalloproteinase-2 (MMP2) (AID 2283184)
# Sequence of human Matrix Metalloproteinase-2 (MMP2), MMP2 (gene 4313) (P08253 whole entry, looked up): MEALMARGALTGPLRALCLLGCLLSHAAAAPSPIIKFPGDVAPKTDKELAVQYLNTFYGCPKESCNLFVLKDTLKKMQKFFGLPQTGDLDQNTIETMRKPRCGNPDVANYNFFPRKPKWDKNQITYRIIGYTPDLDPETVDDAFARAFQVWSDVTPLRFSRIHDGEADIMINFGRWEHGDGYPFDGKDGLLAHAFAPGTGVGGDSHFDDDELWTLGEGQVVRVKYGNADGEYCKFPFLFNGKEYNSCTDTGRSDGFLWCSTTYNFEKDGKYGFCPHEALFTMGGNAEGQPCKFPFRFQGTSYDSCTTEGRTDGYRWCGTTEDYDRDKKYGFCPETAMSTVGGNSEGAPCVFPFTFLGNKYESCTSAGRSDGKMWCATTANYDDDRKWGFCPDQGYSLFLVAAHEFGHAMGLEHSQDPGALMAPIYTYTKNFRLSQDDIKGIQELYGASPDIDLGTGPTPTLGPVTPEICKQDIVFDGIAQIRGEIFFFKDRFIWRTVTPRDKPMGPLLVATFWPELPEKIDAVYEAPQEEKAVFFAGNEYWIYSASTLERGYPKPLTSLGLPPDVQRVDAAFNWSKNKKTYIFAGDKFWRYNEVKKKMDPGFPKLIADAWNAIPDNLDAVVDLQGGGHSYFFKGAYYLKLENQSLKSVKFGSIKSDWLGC
# Summary of the method: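 Compounds first screened in duplicate at a single 25 uM, with actives followed up in concentration series. Recombinant human MMP2 cleaves a fluorogenic substrate; fluorescence taken at 1 h, inhibition fitted relative to DMSO.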
# Sequence of Histone deacetylase 3 (Homo sapiens) (O15379 whole entry, looked up): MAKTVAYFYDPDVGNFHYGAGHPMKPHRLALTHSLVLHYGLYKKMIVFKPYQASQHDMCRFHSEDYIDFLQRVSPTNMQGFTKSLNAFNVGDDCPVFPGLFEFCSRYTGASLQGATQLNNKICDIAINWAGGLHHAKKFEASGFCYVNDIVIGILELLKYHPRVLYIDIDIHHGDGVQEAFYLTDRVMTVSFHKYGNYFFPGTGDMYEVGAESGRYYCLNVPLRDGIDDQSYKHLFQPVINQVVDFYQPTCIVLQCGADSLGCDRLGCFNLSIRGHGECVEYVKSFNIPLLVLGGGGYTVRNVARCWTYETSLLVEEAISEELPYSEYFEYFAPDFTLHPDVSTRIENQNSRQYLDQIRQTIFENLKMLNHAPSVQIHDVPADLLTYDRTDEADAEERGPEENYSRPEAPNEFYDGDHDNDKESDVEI
compound,measurement,setting,value
Nc1cccc2c(N)cccc12,outcome,[1],inactive
CCCCCCCC(=O)O,outcome,[2],inactive
CCN(CC)CCNc1ccc(CNC=O)c2sc3ccc(OC)cc3c(=O)c12,outcome,[2],inactive
CN1CCN(c2ccccc2/C=C2\SCCN(c3ccc(Cl)c(Cl)c3)C2=O)CC1,outcome,[3],inactive
Cc1oc(-c2ccccc2)nc1CCOc1ccc(C[C@H](Nc2ccccc2C(=O)c2ccccc2)C(=O)O)cc1,AC50,[3],16.1 µM (active)
